# Test results reported in PubChem BioAssay (NCATS).
# Values joined by “and” are separate entries in the source; they are usually repeats but may differ in a detail not shown here. Identical values can stand only once. Inconclusive results are not listed. Entries that show only a call come without a potency. More than one record can exist for a structure, and the calls need not agree. Active and inactive are the calls of the source. Unless noted, calls follow the shape of the dose curve; as a rule, active = well fitted curve in the direction sought with a large enough effect; inconclusive = small, poorly fitted or top-dose-only effect, or another doubt; inactive = no such curve, though single readings can be large; an effect the other way counts as inactive or inconclusive.
# Legend:
# [1] = NCATS anti-infectives library activity on HEK293 viability as a counter-qHTS vs the C. elegans viability qHTS (AID 1745854);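 also: HEK293 cells exposed to compounds for 24 hr before the viability read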
# Procedure, shortened: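 HEK293 cells (1,500/well) exposed 24 hr at 37C to 1:5 titrations, up to 41.7 uM final; counter-screen to a C. elegans viability qHTS. Viability by CellTiter-Glo luminescence after 10 min at room temperature; digitonin as control.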
# [2] = Primary qHTS for inhibitors of nuclear receptor binding SET domain protein 2 (NSD2) in an isogenic RCH-ACV NSD2 p.E1099K mutant (9B) (AID 1645876); also: nearly all actives have a fitted effect of over 70% in size; also: potency is read from the fitted curve at half-maximal effect
# [3] = Primary qHTS for inhibitors of nuclear receptor binding SET domain protein 2 (NSD2) in an RCH-ACV wild type WT cells (2C) (AID 1645877); also: nearly all actives have a fitted effect of over 70% in size; also: potency is read from the fitted curve at half-maximal effect
# [4] = molecular target: Catechol O-methyltransferase (Homo sapiens) (UniProt P21964); assay: Confirmatory Screen for Target Class Profiling of Small Molecule Inhibitors of Methyltransferases (AID 1745852); conditions: MTase-Glo luminescence, SAH detection, recombinant enzyme, stronger effect = lower value; measured here: COMT max response unless noted
# [5] = molecular target: Guanidinoacetate N-methyltransferase (Homo sapiens) (UniProt Q14353); assay: as above; conditions: MTase-Glo luminescence, SAH detection, recombinant enzyme; activity change, negative = inhibition: at 57.3 µM (top of the series)
# [6] = molecular target: Nicotinamide N-methyltransferase (Homo sapiens) (UniProt P40261); assay: as above; conditions: MTase-Glo luminescence, SAH detection, recombinant enzyme, stronger effect = lower value; measured here: NNMT max response unless noted
# [7] = molecular target: Phenylethanolamine N-methyltransferase (Homo sapiens) (UniProt P11086); assay: as above; conditions: MTase-Glo luminescence, SAH detection, recombinant enzyme, stronger effect = lower value; measured here: PNMT max response unless noted
# [8] = molecular target: Rap guanine nucleotide exchange factor 3 (Homo sapiens) (UniProt O95398); assay: Confirmatory qHTS for antagonist of cAMP-regulated guanine nucleotide exchange factor 3 (EPAC1) (AID 1645880); also: nearly all actives have a fitted effect of over 55% in size
# Procedure, shortened: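 Nucleotide exchange uses 100 nM EPAC1, 250 nM RAP1B-BODIPY-GDP and 50 uM GDP, with compounds in a concentration-titration series. After 5 min at room temperature, fluorescence (480 nm ex/540 nm em) is read every 5 min for 30 min. Data are normalized to control ATA and DMSO.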
# [9] = molecular target: Rap guanine nucleotide exchange factor 3 (Homo sapiens) (UniProt O95398); assay: Confirmatory qHTS for agonist of cAMP-regulated guanine nucleotide exchange factor 3 (EPAC1) (AID 1645881);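 also: EPAC1 catalysed release of BODIPY-GDP from Rap1B seen as fluorescence loss; nearly all actives have a fitted effect of over 75% in size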
# [10] = molecular target: Rap guanine nucleotide exchange factor 4 (Homo sapiens) (UniProt Q8WZA2); assay: Confirmatory qHTS for agonist of cAMP-regulated guanine nucleotide exchange factor 4 (EPAC2) (AID 1645884);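 also: nucleotide exchange releases bodipy-GDP from Rap1 and this lowers its fluorescence; nearly all actives have a fitted effect of over 65% in size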
# [11] = molecular target: Rap guanine nucleotide exchange factor 4 (Homo sapiens) (UniProt Q8WZA2); assay: Confirmatory qHTS for antagonist of cAMP-regulated guanine nucleotide exchange factor 4 (EPAC2) (AID 1645885); also: nearly all actives have a fitted effect of over 25% in size; also: potency is read from the fitted curve at half-maximal effect
# [12] = molecular target: Rap guanine nucleotide exchange factor 3 (Homo sapiens) (UniProt O95398); assay: Counterscreen qHTS for antagonist of cAMP-regulated guanine nucleotide exchange factor 3 (EPAC1) (AID 1645888);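 also: fluorescence loss as bound BODIPY-GDP is released from Rap1B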
# Procedure, shortened: (§1)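 Rap1B-BODIPY-GDP 250 nM + GDP 50 uM; cpds 7-pt, final 9.74 nM–152 uM (activator mode) or from 7.32 nM upwards (inhibitor mode); RT; FI 480/540 nm at 5 and 30 min, then ± cAMP, reread.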
# [13] = NCATS anti-infectives library activity on the primary C. elegans qHTS viability assay (AID 1745855; calls by dose curve)
# Procedure, shortened: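 Viability read-out is GFP fluorescence of PE254-GFP-FLuc C. elegans, measured by laser cytometry (488 nm) at day 0, 3 and 7. Ten L1 worms per well were incubated 7 days at 21 °C with compounds and bacterial capsules in S medium.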
# [14] = molecular target: Rap guanine nucleotide exchange factor 3 (Homo sapiens) (UniProt O95398); assay: Counterscreen qHTS for agonist of cAMP-regulated guanine nucleotide exchange factor 3 (EPAC1) (AID 1645889); also: nearly all actives have a fitted effect of over 40% in size
# Procedure, shortened: as §1
# Sequence of Rap guanine nucleotide exchange factor 3 (Homo sapiens) (O95398 whole entry, looked up): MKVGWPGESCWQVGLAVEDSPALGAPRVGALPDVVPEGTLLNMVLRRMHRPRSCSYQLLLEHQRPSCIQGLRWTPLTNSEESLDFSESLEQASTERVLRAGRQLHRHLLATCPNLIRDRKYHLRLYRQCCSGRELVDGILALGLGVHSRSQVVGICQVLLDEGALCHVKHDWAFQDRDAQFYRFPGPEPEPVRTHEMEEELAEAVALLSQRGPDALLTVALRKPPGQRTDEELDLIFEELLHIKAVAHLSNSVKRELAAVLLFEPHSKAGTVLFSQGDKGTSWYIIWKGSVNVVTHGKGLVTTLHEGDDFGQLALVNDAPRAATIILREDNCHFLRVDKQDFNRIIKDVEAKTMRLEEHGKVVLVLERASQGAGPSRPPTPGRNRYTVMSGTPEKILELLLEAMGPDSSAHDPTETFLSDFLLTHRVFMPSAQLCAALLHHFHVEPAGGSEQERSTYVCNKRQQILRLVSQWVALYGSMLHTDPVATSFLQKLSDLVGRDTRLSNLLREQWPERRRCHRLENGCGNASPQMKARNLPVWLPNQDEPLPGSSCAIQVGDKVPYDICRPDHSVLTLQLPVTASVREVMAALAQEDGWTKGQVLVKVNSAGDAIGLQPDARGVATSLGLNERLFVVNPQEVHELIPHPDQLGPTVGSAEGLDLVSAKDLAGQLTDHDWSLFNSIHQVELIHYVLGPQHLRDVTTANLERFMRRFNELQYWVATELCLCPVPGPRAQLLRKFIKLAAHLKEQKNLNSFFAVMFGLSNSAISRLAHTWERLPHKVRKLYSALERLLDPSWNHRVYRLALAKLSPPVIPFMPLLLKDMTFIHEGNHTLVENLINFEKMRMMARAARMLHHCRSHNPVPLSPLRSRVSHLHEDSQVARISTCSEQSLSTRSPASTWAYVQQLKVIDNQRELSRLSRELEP
# Sequence of Rap guanine nucleotide exchange factor 4 (Homo sapiens) (Q8WZA2 whole entry, looked up): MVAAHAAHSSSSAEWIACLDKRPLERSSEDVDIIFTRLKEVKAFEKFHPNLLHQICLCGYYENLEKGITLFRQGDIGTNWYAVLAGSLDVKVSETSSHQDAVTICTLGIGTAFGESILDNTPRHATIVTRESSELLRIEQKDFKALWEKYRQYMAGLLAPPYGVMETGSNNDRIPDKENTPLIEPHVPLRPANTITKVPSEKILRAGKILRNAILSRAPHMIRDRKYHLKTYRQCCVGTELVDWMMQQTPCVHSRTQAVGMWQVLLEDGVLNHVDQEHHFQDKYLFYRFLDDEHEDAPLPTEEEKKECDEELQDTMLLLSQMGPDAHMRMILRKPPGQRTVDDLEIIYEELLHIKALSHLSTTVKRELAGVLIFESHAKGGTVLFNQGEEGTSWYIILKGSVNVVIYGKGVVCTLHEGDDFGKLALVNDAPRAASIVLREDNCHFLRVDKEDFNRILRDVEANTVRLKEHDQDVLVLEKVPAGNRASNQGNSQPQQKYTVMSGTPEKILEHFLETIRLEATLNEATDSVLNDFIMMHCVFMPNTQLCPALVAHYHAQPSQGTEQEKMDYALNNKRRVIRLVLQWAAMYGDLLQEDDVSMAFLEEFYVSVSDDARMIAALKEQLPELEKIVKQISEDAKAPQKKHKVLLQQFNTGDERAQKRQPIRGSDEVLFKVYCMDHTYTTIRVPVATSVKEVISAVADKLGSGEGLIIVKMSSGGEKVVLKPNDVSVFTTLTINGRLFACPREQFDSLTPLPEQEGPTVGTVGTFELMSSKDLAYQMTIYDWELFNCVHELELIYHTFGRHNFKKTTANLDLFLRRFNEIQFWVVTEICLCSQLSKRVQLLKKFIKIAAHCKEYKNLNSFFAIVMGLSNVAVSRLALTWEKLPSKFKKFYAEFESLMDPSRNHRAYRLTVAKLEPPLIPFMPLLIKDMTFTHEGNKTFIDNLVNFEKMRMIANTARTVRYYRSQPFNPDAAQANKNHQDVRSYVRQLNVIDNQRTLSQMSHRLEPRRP
# Sequence of Phenylethanolamine N-methyltransferase (Homo sapiens) (P11086 whole entry, looked up): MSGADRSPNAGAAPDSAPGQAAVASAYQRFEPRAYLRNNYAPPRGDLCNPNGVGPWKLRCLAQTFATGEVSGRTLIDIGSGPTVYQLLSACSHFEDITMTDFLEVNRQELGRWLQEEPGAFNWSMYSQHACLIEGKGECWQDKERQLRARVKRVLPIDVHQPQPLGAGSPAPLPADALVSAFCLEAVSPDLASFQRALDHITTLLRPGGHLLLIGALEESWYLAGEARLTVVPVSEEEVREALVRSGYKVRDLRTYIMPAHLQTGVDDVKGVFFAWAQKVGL
# Sequence of Nicotinamide N-methyltransferase (Homo sapiens) (P40261 whole entry, looked up): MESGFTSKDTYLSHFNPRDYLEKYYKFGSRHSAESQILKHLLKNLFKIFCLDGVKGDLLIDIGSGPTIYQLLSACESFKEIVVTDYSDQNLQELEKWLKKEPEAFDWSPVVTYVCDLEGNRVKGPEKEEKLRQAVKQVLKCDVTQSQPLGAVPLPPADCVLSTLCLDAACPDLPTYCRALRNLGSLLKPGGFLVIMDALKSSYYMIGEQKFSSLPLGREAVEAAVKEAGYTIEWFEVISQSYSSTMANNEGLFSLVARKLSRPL
# Sequence of Catechol O-methyltransferase (Homo sapiens) (P21964 whole entry, looked up): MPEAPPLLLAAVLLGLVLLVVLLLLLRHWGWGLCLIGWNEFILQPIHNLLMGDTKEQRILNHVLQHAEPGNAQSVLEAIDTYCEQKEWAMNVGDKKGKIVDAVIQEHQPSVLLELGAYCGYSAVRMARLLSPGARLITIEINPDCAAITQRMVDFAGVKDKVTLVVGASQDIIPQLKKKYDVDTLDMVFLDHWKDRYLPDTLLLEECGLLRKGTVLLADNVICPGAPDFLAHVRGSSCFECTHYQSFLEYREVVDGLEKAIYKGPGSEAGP
smiles,measurement,setting,value
CC(C)c1nc(CN(C)C(=O)N[C@H](C(=O)N[C@@H](Cc2ccccc2)C[C@H](O)[C@H](Cc2ccccc2)NC(=O)OCc2cncs2)C(C)C)cs1,outcome,[1],inactive
COc1c(O)cc2c(c1O)[C@@H]1O[C@H](CO)[C@@H](O)[C@H](O)[C@H]1OC2=O,Potency,[2],inactive
same,Potency,[3],inactive
same,activity,[4],-77.9%
same,"activity change, negative = inhibition",[5],0%
same,activity,[6],1.14%
same,activity,[7],-0.831%
same,outcome,[1],inactive
CN(C)C(=O)COC(=O)Cc1ccc(OC(=O)c2ccc(N=C(N)N)cc2)cc1,Potency,[2],inactive
same,Potency,[3],inactive
same,outcome,[1],inactive
CCOC(=O)c1c(C)n(C)c2ccc(O)cc12,Potency,[2],inactive
same,Potency,[3],inactive
same,outcome,[1],inactive
Clc1ccc(C(Cn2ccnc2)OCc2c(Cl)cccc2Cl)c(Cl)c1 (stereo not drawn),Potency,[2],21.1 µM (active) and 18.6 µM (active)
same,Potency,[3],21.1 µM (active) and 18.6 µM (active)
same,Potency,[8],inactive
same,outcome,[9],inactive
same,outcome,[10],inactive
same,Potency,[11],20.5 µM (active) and inactive
same,outcome,[12],inactive
same,activity,[4],-8.16%
same,"activity change, negative = inhibition",[5],-4.74%
same,activity,[6],-55.2%
same,activity,[7],-12.3%
CC(C)[C@H](N)C(=O)OCCOCn1cnc2c(=O)[nH]c(N)nc21,Potency,[2],inactive
same,Potency,[3],inactive
same,outcome,[1],inactive
CCOC(=O)C1=C[C@@H](OC(CC)CC)[C@H](NC(C)=O)[C@@H](N)C1,Potency,[2],inactive
same,Potency,[3],inactive
same,outcome,[1],inactive
same,Potency,[13],inactive
CCOc1cc(CC(=O)N[C@@H](CC(C)C)c2ccccc2N2CCCCC2)ccc1C(=O)O,Potency,[2],inactive
same,Potency,[3],inactive
same,Potency,[8],inactive
same,outcome,[9],inactive
same,outcome,[10],inactive
same,Potency,[11],inactive
same,outcome,[12],inactive
same,outcome,[14],inactive
O=P(O)(O)C(O)(Cn1ccnc1)P(=O)(O)O,"activity change, negative = viability loss",[2],6% [at 4.96 µM] (inactive)
same,outcome,[3],inactive [at 4.96 µM]
same,"activity change, negative = cytotoxicity",[1],-5.55% [at 3.71 µM] (inactive)
